Source: ChEMBL document CHEMBL3433997, “St. Jude Leishmania screening dataset” (2016)

Columns and labels:
Assay type in all cases: functional
[1] = target: Solute carrier family 2, facilitated glucose transporter member 1 (Homo sapiens) (UniProt P11166); experiment: ST_JUDE_LEISH: Cytotoxicity at 2uM final concentration against transgenic Leishmania Mexicana promastigotes LmGLUT1 that are glucose transport deficient and complemented with the human glucose transporter GLUT1. Activity is measured by DNA content using SYBR green in vitro
Chain of Solute carrier family 2, facilitated glucose transporter member 1 (Homo sapiens) (P11166 whole entry): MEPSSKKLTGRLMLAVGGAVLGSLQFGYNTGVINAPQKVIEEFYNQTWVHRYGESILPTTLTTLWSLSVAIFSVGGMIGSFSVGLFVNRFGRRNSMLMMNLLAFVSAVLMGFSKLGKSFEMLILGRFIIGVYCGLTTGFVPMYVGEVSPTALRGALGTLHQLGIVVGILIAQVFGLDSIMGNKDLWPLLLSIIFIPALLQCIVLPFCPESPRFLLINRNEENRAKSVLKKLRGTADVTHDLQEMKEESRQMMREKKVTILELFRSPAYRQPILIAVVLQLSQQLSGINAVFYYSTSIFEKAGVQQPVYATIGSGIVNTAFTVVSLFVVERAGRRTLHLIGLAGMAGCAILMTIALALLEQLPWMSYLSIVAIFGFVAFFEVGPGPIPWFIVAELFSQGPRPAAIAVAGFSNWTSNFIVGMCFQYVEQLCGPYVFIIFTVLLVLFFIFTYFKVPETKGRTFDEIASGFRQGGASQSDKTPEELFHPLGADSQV

[2] = target: Hexose transporter 1 (Plasmodium falciparum) (UniProt O97467); experiment: ST_JUDE_LEISH: Cytotoxicity at 2uM final concentration against transgenic Leishmania Mexicana promastigotes LmPfHT that are glucose transport deficient and complemented with the Plasmodium falciparum hexose transporter. Activity is measured by DNA content using SYBR green in vitro
[3] = target: Glucose transporter (Leishmania mexicana) (UniProt O61059); experiment: ST_JUDE_LEISH: Cytotoxicity at 2uM final concentration against transgenic Leishmania Mexicana promastigotes LmGT2 that are glucose transport deficient and complemented with the L. Mexicana glucose transporter 2. Activity is measured by DNA content using SYBR green in vitro

| Structure (SMILES) | inhibition [1] | inhibition [2] | inhibition [3] |
| --- | --- | --- | --- |
| Cc1cccc(-c2nn(-c3ccccc3)cc2C(=O)Nc2nnc(C)o2)c1 | -1.38% | -1.47% | 2.67% |
| N#Cc1ccc(N2CCN(Cc3ccc(-c4cccc(-c5nc6ccccc6[nH]5)c4)cc3)CC2)nc1 | 2.3% | 1.43% | 0% |
| O=c1ccc(CNc2nc(NCCc3ccccc3)nc3cc(Cl)ccc23)c[nH]1 | 1.81% | 0.69% | 1.95% |
| Cc1cc(CNCCCCCCCNCc2cccc([N+](=O)[O-])c2)ccc1O | 2.48% | 1.23% | -1.43% |
| Cc1cccc(C)c1CNc1nc(N2CCOCC2)cc2c(C)c(C)[nH]c12 | 3.7% | 3.43% | 4.38% |
| CC(C)Nc1cc(C(=O)N[C@@H](Cc2ccccc2)[C@H](O)CNCc2cccc(C(F)(F)F)c2)c(F)c(N2CCCCS2(=O)=O)c1 | 7.12% | 6.09% | 7.07% |
| CN1CCN(Cc2cccc(-c3cc4nccc(Nc5ccc(Oc6ccccc6)cc5)c4cc3Cl)c2)CC1 | -1.94% | 0.9% | 1.01% |
| CCCCCN1CCCC(NS(=O)(=O)c2ccc(C(=O)Nc3ccc(C(F)(F)F)cc3)cc2)C1 (stereo unspecified) | 6.19% | 4.12% | 1.89% |
| COc1ccc(CNC2CCN(C)CC2)cc1-c1ccc(S(=O)(=O)NC2CCC2)c(F)c1 | 0.83% | 0.39% | 1.91% |
| NS(=O)(=O)c1ccc(CNc2ccc3ncc(-c4ccc(OC(F)(F)F)cc4)n3n2)cc1 | 4.71% | 4.62% | 4.53% |
| CCC1N=C(N)N=C(N)N1OCc1cccc2ccccc12 (stereo unspecified) | 1.74% | 0.62% | 1.16% |
| Cc1ccccc1NC(=S)NC1CCN(CCCCCNC(=O)/C=C/c2ccc(Cl)c(Cl)c2)CC1 | 5.52% | 4.69% | 2.71% |
